A short description of experiment [1]: NCI Yeast Anticancer Drug Screen. Data for the rad50 strain (AID 155).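 Further: 0% = growth of vehicle-only cultures of the same strain.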 The following applies: S. cerevisiae rad50 strain growth inhibition, stronger effect = higher value. An outline of the steps: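 Genetically altered yeast (DNA repair pathway); compound treatment; growth inhibition vs vehicle ctrl.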
Experiment [2] is described as follows: NCI Yeast Anticancer Drug Screen. Data for the mec2-1 strain (AID 157). The following applies: S. cerevisiae mec2-1 strain, stronger effect = higher value. An outline of the steps: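 Readout is yeast growth inhibition, normalised to vehicle-treated controls, in the mec2-1 strain exposed to compound.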
A short description of experiment [3]: NCI Yeast Anticancer Drug Screen. Data for the sgs1 mgt1 strain (AID 161).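 Further: 0% = growth of cultures given vehicle only.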 The note with it: S. cerevisiae sgs1 mgt1 strain, stronger effect = higher value. An outline of the steps: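 Compounds are added to genetically altered yeast, and growth is compared with cultures given vehicle alone to give percent inhibition.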
The nature of experiment [4]: NCI Yeast Anticancer Drug Screen. Data for the cln2 rad14 strain (AID 165).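 Further: 0% = growth equal to vehicle treated cultures.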 The note with it: S. cerevisiae cln2 rad14 strain, stronger effect = higher value. An outline of the steps:
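Relative to vehicle controls, growth inhibition of compound-treated cln2 rad14 yeast was recorded.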

A short description of experiment [5]: NCI Yeast Anticancer Drug Screen. Data for the bub3 strain (AID 167). The following applies: S. cerevisiae bub3 mutant strain, stronger effect = higher value. An outline of the steps: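 Yeast carrying a defined mutation is treated with each compound, and growth is compared with that of vehicle-exposed cells to give inhibition.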
Experiment [6] in a line: NCI Yeast Anticancer Drug Screen. Data for the mlh1 rad18 strain (AID 175). The note with it: S. cerevisiae mlh1 rad18 strain growth inhibition, stronger effect = higher value. An outline of the steps:
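Test agents were incubated with a yeast strain of defined genotype (DNA damage repair defect). Inhibition of growth was derived by comparison with vehicle-exposed cultures.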

Where [7] appears, read: at 5.0 µM (retest, dose inferred, filed as 0.5).
[8] abbreviates: at 50.0 µM (retest, dose inferred, filed as 5.0).

SMILES strings stand for the structures. This is part of a sample that, as a whole, favours compounds with a hit. Of some 79,000 tested, about 15% had one in any assay. Unmarked numbers belong to inactive results. Active and inactive are the calls of the source. No stated cut-off is given here; in the data, active means growth inhibition above about 70%; inactive means the rest.

As to `CC(CN(C)C)C(/C=C/c1ccc(Cl)c(Cl)c1)=N\Nc1ccccc1` (configuration not stated), the growth inhibition is 2% in experiment [1] (setting [7]); 96% (active) in experiment [1] (setting [8]); 54.1% in experiment [1] (at 50.0 µM); -3% in experiment [2] (setting [7]); 98% (active) in experiment [2] (setting [8]); 98.7% (active) in experiment [2] (at 50.0 µM). Besides, the growth inhibition was 3% in experiment [3] (setting [7]); 99% (active) in experiment [3] (setting [8]); 49.3% in experiment [3] (at 50.0 µM); 3% in experiment [4] (setting [7]); 96% (active) in experiment [4] (setting [8]); 47.1% in experiment [4] (at 50.0 µM). Moreover, the growth inhibition in experiment [5] (setting [7]) is -1%; in experiment [5] (setting [8]), 91% (active); in experiment [5] (at 50.0 µM), 88.4% (active); in experiment [6] (setting [7]), 9%; in experiment [6] (setting [8]) it was 96% (active); in experiment [6] (at 50.0 µM), 64.6%.

Regarding `O=C(/C(=N/O)[n+]1ccccc1)c1ccccc1`, the growth inhibition in experiment [1] (setting [7]) is -4%; in experiment [1] (setting [8]), 69%; in experiment [1] (at 50.0 µM), 73.2% (active); in experiment [2] (setting [7]), -3%; in experiment [2] (setting [8]) it was 60%; in experiment [2] (at 50.0 µM), 26.8%. Also, the growth inhibition in experiment [3] (setting [7]) is -9%; in experiment [3] (setting [8]), 33%; in experiment [3] (at 50.0 µM), 41.7%; in experiment [4] (setting [7]) it was -6%; in experiment [4] (setting [8]), -7%; in experiment [4] (at 50.0 µM), -10.8%. Further, the growth inhibition is -1% in experiment [5] (setting [7]); 94% (active) in experiment [5] (setting [8]); 41.8% in experiment [5] (at 50.0 µM); 4% in experiment [6] (setting [7]); 53% in experiment [6] (setting [8]); 78.5% (active) in experiment [6] (at 50.0 µM).

On to `CNC(=O)c1cccc2c(Nc3ccc(NS(C)(=O)=O)cc3OC)c3cccc(C)c3nc12`, for which the growth inhibition in experiment [1] (setting [7]) was 47%; in experiment [1] (setting [8]) it was 93% (active); in experiment [1] (at 50.0 µM) it was 75.8% (active); in experiment [2] (setting [7]), 17%; in experiment [2] (setting [8]), 95% (active); in experiment [2] (at 50.0 µM) it was -0.8%. The growth inhibition is 12% in experiment [3] (setting [7]); 66% in experiment [3] (setting [8]); -4.45% in experiment [3] (at 50.0 µM); 30% in experiment [4] (setting [7]); 57% in experiment [4] (setting [8]); -0.4% in experiment [4] (at 50.0 µM). Moreover, the growth inhibition in experiment [5] (setting [7]) was 19%; in experiment [5] (setting [8]), 91% (active); in experiment [5] (at 50.0 µM), -37.2%; in experiment [6] (setting [7]) it was 19%; in experiment [6] (setting [8]), 86% (active); in experiment [6] (at 50.0 µM), -24.5%.

On to `Cc1cc(Cl)nc2ccc(Cc3ccc4nc(Cl)cc(C)c4c3)cc12`, for which the growth inhibition is 4% in experiment [1] (setting [7]); 27% in experiment [1] (setting [8]); 15.1% in experiment [1] (at 50.0 µM); 15% in experiment [2] (setting [7]); 5% in experiment [2] (setting [8]); 2.45% in experiment [2] (at 50.0 µM). Further, the growth inhibition in experiment [3] (setting [7]) was 7%; in experiment [3] (setting [8]) it was 7%; in experiment [3] (at 50.0 µM), -19.6%; in experiment [4] (setting [7]), 3%; in experiment [4] (setting [8]), 13%; in experiment [4] (at 50.0 µM) it was 15.4%. The growth inhibition in experiment [5] (setting [7]) is 8%; in experiment [5] (setting [8]) it was 13%; in experiment [5] (at 50.0 µM), 23.4%; in experiment [6] (setting [7]), 0%; in experiment [6] (setting [8]), 12%; in experiment [6] (at 50.0 µM), 37.8%.

In the case of `CN(C)Cc1cc(C(C)(C)C)cc(C2CCCCC2)c1O`, the growth inhibition is 2% in experiment [1] (setting [7]); 58% in experiment [1] (setting [8]); 66.4% in experiment [1] (at 50.0 µM); -9% in experiment [2] (setting [7]); 66% in experiment [2] (setting [8]); 38.5% in experiment [2] (at 50.0 µM). Moreover, the growth inhibition in experiment [3] (setting [7]) is -1%; in experiment [3] (setting [8]), 95% (active); in experiment [3] (at 50.0 µM), 74.3% (active); in experiment [4] (setting [7]), -4%; in experiment [4] (setting [8]), 8%; in experiment [4] (at 50.0 µM), 61.7%. The growth inhibition in experiment [5] (setting [7]) was -6%; in experiment [5] (setting [8]), 40%; in experiment [5] (at 50.0 µM) it was 71.8% (active); in experiment [6] (setting [7]), 1%; in experiment [6] (setting [8]) it was 94% (active); in experiment [6] (at 50.0 µM) it was 92.4% (active).

Regarding `c1ccc(C2=NOC3(c4ccccc4)SC4CCCCC4CN23)cc1` (configuration not stated), the growth inhibition in experiment [1] (setting [7]) is 6%; in experiment [1] (setting [8]), 97% (active); in experiment [1] (at 50.0 µM), 90.3% (active); in experiment [2] (setting [7]) it was -22%; in experiment [2] (setting [8]), 98% (active); in experiment [2] (at 50.0 µM), 93.7% (active). In addition, the growth inhibition in experiment [3] (setting [7]) was 10%; in experiment [3] (setting [8]) it was 97% (active); in experiment [3] (at 50.0 µM), 92.4% (active); in experiment [4] (setting [7]), 15%; in experiment [4] (setting [8]) it was 98% (active); in experiment [4] (at 50.0 µM), 90.4% (active). Further, the growth inhibition is 25% in experiment [5] (setting [7]); 97% (active) in experiment [5] (setting [8]); 90.2% (active) in experiment [5] (at 50.0 µM); 8% in experiment [6] (setting [7]); 98% (active) in experiment [6] (setting [8]); 90.1% (active) in experiment [6] (at 50.0 µM).

As for `CC(=O)OCCSCCOC(C)=O`, the growth inhibition in experiment [1] (setting [7]) is 20%; in experiment [1] (setting [8]), 90% (active); in experiment [1] (at 50.0 µM), 76.4% (active); in experiment [2] (setting [7]), -1%; in experiment [2] (setting [8]), 84% (active); in experiment [2] (at 50.0 µM), 29.4%. In addition, the growth inhibition is 6% in experiment [3] (setting [7]); 88% (active) in experiment [3] (setting [8]); 81% (active) in experiment [3] (at 50.0 µM); 7% in experiment [4] (setting [7]); 23% in experiment [4] (setting [8]); 12.2% in experiment [4] (at 50.0 µM). The growth inhibition is 7% in experiment [5] (setting [7]); 88% (active) in experiment [5] (setting [8]); 39% in experiment [5] (at 50.0 µM); 7% in experiment [6] (setting [7]); 90% (active) in experiment [6] (setting [8]); 78.3% (active) in experiment [6] (at 50.0 µM).

As for `Cc1c2ccncc2c(C)c2c1[nH]c1ccc(OCCN(C)C)cc12`, the growth inhibition is 28% in experiment [1] (setting [7]); 93% (active) in experiment [1] (setting [8]); 99% (active) in experiment [1] (at 50.0 µM); 5% in experiment [2] (setting [7]); 43% in experiment [2] (setting [8]); 77.3% (active) in experiment [2] (at 50.0 µM). Moreover, the growth inhibition in experiment [3] (setting [7]) is 5%; in experiment [3] (setting [8]) it was 53%; in experiment [3] (at 50.0 µM), 93.3% (active); in experiment [4] (setting [7]) it was 7%; in experiment [4] (setting [8]), 40%; in experiment [4] (at 50.0 µM), 71.8% (active). Moreover, the growth inhibition in experiment [5] (setting [7]) was 4%; in experiment [5] (setting [8]), 32%; in experiment [5] (at 50.0 µM) it was 88.9% (active); in experiment [6] (setting [7]), 7%; in experiment [6] (setting [8]), 51%; in experiment [6] (at 50.0 µM) it was 96.3% (active).

For the compound `COc1ccc2c(c1)[n+]([O-])c(C(N)=O)c(N)[n+]2[O-]`, the growth inhibition in experiment [1] (setting [7]) was 23%; in experiment [1] (setting [8]) it was 100% (active); in experiment [1] (at 50.0 µM), 99.4% (active); in experiment [2] (setting [7]), 14%; in experiment [2] (setting [8]), 100% (active); in experiment [2] (at 50.0 µM), 99.5% (active). For the same compound, the growth inhibition in experiment [3] (setting [7]) was 17%; in experiment [3] (setting [8]) it was 99% (active); in experiment [3] (at 50.0 µM), 99.3% (active); in experiment [4] (setting [7]), 31%; in experiment [4] (setting [8]), 98% (active); in experiment [4] (at 50.0 µM), 99.1% (active). For the same compound, the growth inhibition in experiment [5] (setting [7]) was 40%; in experiment [5] (setting [8]) it was 99% (active); in experiment [5] (at 50.0 µM), 98.4% (active); in experiment [6] (setting [7]) it was 42%; in experiment [6] (setting [8]), 99% (active); in experiment [6] (at 50.0 µM), 99.2% (active).
